# Source: PubChem BioAssay AID651965 (National Center for Advancing Translational Sciences (NCATS), 2013)
# About 6,400 (1.9%) of roughly 340,000 compounds were called active. A call without a number means that no potency is given here. Roughly 4% stayed inconclusive and do not appear here. Calls come from the whole dose curve; as a rule, active = well fitted falling curve with a large enough effect; inconclusive = small, poorly fitted or top-dose-only effect; inactive = no such curve, though single readings can be large or run the other way. Only a selection was taken, and actives are over-represented in it overall.
# Target: ATP-dependent Clp protease proteolytic subunit (Bacillus subtilis (strain 168)) (UniProt P80244)
# Sequence (P80244 whole entry, looked up): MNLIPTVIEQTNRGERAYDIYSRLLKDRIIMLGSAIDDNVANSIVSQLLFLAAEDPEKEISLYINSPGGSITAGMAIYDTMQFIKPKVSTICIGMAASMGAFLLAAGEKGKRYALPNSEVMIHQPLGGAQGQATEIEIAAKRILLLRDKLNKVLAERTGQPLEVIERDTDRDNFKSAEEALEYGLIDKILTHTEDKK
# Assay: qHTS Assay for Activators of ClpP; note: the source files actives as falling curves though it sought activators and does not explain the sign; nearly all actives have a fitted effect of over 65% in size
# Conditions: purified B. subtilis ClpP, FRET peptide cleavage, 20 min; series mostly up to 57.5 µM
# How it was run: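 ClpP 10 microg/mL final, pH 8 Tris/KCl buffer with BSA, glycerol, Tween-20; compound pinned in; FRET-FV substrate; RT 20 min; Ex320/Em430; ΔFRET vs ADEP 5.8 microM, DMSO, no enzyme.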
# Potency is the fitted concentration of half-maximal effect.
row,Structure (SMILES),Potency
1,CCOC(=O)c1sc(C)c2c1NC(C)(c1cccc3ccccc13)NC2=O (configuration not stated),28.2 µM (active)
2,O=C(O)c1cnn2c(C(F)(F)F)cc(-c3ccccc3)nc12,0.631 µM (active)
3,O=C1COc2ccc(C(=O)COC(=O)c3ccccc3Cl)cc2N1,inactive
4,Cc1ccc(C(=O)NC(=S)NCc2cccnc2)cc1,inactive
5,Cc1ccc2[nH]c(=O)c(COC(=O)c3ccccn3)cc2c1,inactive
6,CN(CCc1ccccn1)C1CCCN(S(=O)(=O)c2ccccc2Cl)C1 (configuration not stated),inactive
7,CC(C)N1C(=O)c2ccccc2NC(=O)C1C(=O)NCc1cccs1 (configuration not stated),inactive
8,COCCNc1ncnc2c1c(-c1ccccc1)cn2-c1ccc(C)c(Cl)c1,inactive
9,Cc1c(C(=O)OCC(=O)N(CCC#N)c2ccccc2)oc2c1ccc1ccccc12,25.1 µM (active)
10,CCc1ccc(NC(=O)c2cc3c(=O)n(Cc4cccnc4)ccc3nc2C)cc1,inactive
11,C(=Nc1ccc(/C=C/c2ccnc3ccccc23)cc1)c1cc2c3c(c1)CCCN3CCC2,inactive
12,COc1cc2nc(N3CCCN(C)CC3)nc(NC3CC3)c2cc1OC,inactive
13,CC(=O)Nc1ccc(NC(=O)CN2CCCC(C)C2)c(Cl)c1 (configuration not stated),inactive
14,CCN1CCCC1CNc1ncnc2c1[nH]c1ccc(F)cc12 (configuration not stated),28.2 µM (active)
15,Cc1ccc(-c2cnc(C(O)c3cc(Cl)cc(Cl)c3)[nH]2)cc1 (configuration not stated),inactive
16,Cc1[nH]c2ccccc2c1C(=O)CN1CCCC(C)C1 (configuration not stated),inactive
17,COc1ccc2oc(=O)c(C(=O)NCc3ccccn3)cc2c1,10 µM (active)
18,Cc1cc(C(=O)OCC(=O)N2C(C)CCCC2C)c2ccccc2n1 (configuration not stated),inactive
19,O=C(Cn1nc(C(F)(F)F)c2c1CCCC2)Nc1ccc(Cl)cc1,inactive
20,CCC(=O)Nc1ccc(C)cc1-c1nc2ccccc2n(Cc2ccccc2)c1=O,inactive
21,Cc1ccc(Cn2c(C)c(C(=O)NCc3ccccc3C(F)(F)F)sc2=O)cc1,inactive

row,Structure (SMILES),Potency
1,CCc1cc(=O)oc2cc(C)cc(OC(C)C(=O)O)c12 (configuration not stated),3.55 µM (active)
2,COc1ccc(C(=O)OCC(=O)Nc2ccc3[nH]c(=O)[nH]c3c2)c(OC)c1OC,inactive
3,Cc1ccc(S(=O)(=O)N[C@H]2CCC[C@@H]2O)cc1,inactive
4,C#Cc1ccc(NC(=O)C2(C)CCN2C(=O)Cc2ccc(-c3ccccc3)cc2)cc1 (configuration not stated),inactive
5,Cc1ccc(CC2(C)C(=O)Nc3ccc(OC(F)(F)F)cc32)cc1 (configuration not stated),inactive
6,CC1(C)Cc2ccccc2-c2c[nH]c(=O)n21,inactive
7,CCCc1ccc(C(O)c2ncc(-c3cccc(OC)c3)[nH]2)cc1 (configuration not stated),inactive
8,O=S1(=O)CC(N2CCSCC2)CN1Cc1cn(Cc2cccc(Cl)c2)nn1 (configuration not stated),inactive
9,O=S(=O)(c1ccc(Cl)cc1)c1nnn2c1nc(NC1CCCC1)c1sccc12,25.1 µM (active)
10,Cc1cc(=O)oc2cc(OC(C)C(=O)Nc3ccc(N4CCOCC4)cc3)ccc12 (configuration not stated),inactive
11,O[C@@H]1C[C@H](c2ccccc2)N(Cc2cccs2)C[C@H]1n1cc(C2CC2)nn1,inactive
12,CCOC(=O)NC(C(F)(F)F)(C(F)(F)F)P(=O)(c1ccccc1)c1ccccc1,inactive
13,CC(=O)OCC(C)n1c(=O)c2ccccc2n1C(C)=O (configuration not stated),inactive
14,CCc1c(C)nc2cc(-c3cccs3)[nH]n2c1=O,22.4 µM (active)
15,CCC(Oc1ccccc1)C(=O)NCc1cccnc1 (configuration not stated),35.5 µM (active)
16,CCN(Cc1ccccc1)C(=O)c1cn(-c2cccc(OC)c2)c(=O)c2ccccc12,inactive
17,O=S(=O)(c1cccc(C(F)(F)F)c1)N1c2ccccc2-n2cccc2C1c1cccnc1 (configuration not stated),inactive
18,CCn1nc(C(=O)NNS(=O)(=O)c2cc(/C=C/C(=O)O)cc(OC)c2OC)c2ccccc2c1=O,5.62 µM (active)
19,Fc1cccc(Cc2c(-c3ccc(Cl)cc3)nc3ccc(Cl)cn23)c1,inactive
20,N#Cc1ccc[n+](CC(=O)c2ccc(O)c(O)c2)c1,inactive
21,COc1ccc(NC(=O)C2Cc3c(-c4ccc5c(c4)OCO5)ccnc3O2)cn1 (configuration not stated),inactive

row,Structure (SMILES),Potency
1,Cc1ccc(-c2nc(SCc3ccc(Br)cc3)n3[nH]c(=O)cc3n2)cc1,inactive
2,COC(=O)[C@]12CCCCC=C1N(Cc1ccc3c(c1)OCO3)C(=O)[C@H](CC(=O)N1CCOCC1)C2,inactive
3,CCOC(=O)c1[nH]c2ccc(OC)cc2c1NC(=O)N1CCOCC1,25.1 µM (active)
4,CCOC(=O)[C@]12CCC=C1N(Cc1ccco1)C(=O)[C@H](CC(=O)NCc1cccc(C(F)(F)F)c1)C2,inactive
5,O=c1cc(O)nc(SCc2ccccc2Cl)[nH]1,28.2 µM (active)
6,CCOC(=O)C1CCCN(C(=O)c2ccc(N(C)C)cc2)CC1 (configuration not stated),inactive
7,CCOC(=O)[C@]12CCC=C1N(Cc1ccco1)C(=O)[C@H](CC(=O)N1CCSCC1)C2,inactive
8,COc1ccc(N2C(=O)c3cccc4cccc(c34)C2=O)nn1,15.8 µM (active)
9,O=C1[C@H]2[C@@H](c3ccc(C(F)(F)F)cc3)N[C@]3(CCCN(Cc4ccc(Cl)cc4)C3=O)[C@H]2C(=O)N1Cc1ccccc1,inactive
10,O=C(NCc1ccc(F)cc1)c1cc(C2CCCCN2C(=O)C2CCCCC2)on1 (configuration not stated),inactive
11,COc1ccc(S(=O)(=O)NC(=O)C2(C)CCN2C(=O)COc2ccc(Cl)cc2)cc1 (configuration not stated),inactive
12,COc1ccc(CCN(Cc2cc3cccc(C)c3[nH]c2=O)C(=O)N2CCCC2)cc1OC,inactive
13,COc1cccc(N(CC(=O)Nc2cccc(F)c2)S(C)(=O)=O)c1,inactive
14,O=C(C[n+]1ccncc1)c1ccc2c(c1)CCCC2,inactive
15,Cc1cc2c(cc1C)N1C(=O)c3cc4ccccc4cc3NC(=O)C1C(=O)N2 (configuration not stated),inactive
16,Cc1ccc(S(=O)(=O)N2CC3C(=O)C[C@@H](c4ccccc4Cl)N(S(=O)(=O)c4ccc(C)cc4)C3CC2c2ccccc2)cc1 (some centres not stated),inactive
17,CC1(c2cccc(Br)c2)NC(=O)N(CC(=O)NCCC2=CCCCC2)C1=O (configuration not stated),inactive
18,COC(=O)c1[nH]c2ccccc2c1NC(=O)CN1CCCc2ccccc21,inactive
19,Cc1ccc(-c2nc3ccc(Br)cn3c2Cc2ccccc2C(F)(F)F)cc1,inactive
20,CCc1nc2c(OCc3ccc(C(F)(F)F)cc3)cccn2c1N(C)C(=O)CC(C)C,inactive
